We go through 39 molecules from PubChem BioAssay (NCATS).

Molecules are shown by their SMILES. Results filed as inconclusive are left out. Entries that show only a call come without a potency. Activity calls are given as the source filed them. The call rests on the fitted dose curve.
Potency means the concentration at half of the fitted maximal effect.

For this assay, the target named is Nucleoprotein (Lymphocytic choriomeningitis virus (strain Armstrong)) (UniProt P09992). Description: qHTS for Inhibitors of the Functional Ribonucleoprotein Complex (vRNP) of Lymphocytic Choriomeningitis Arenaviruses (LCMV): LCMV Primary Screen - GLuc reporter signal (AID 1347086). Further: nearly all actives have a fitted effect of over 70% in size. The note with it: LCMV minigenome vRNP cell assay, Gaussia luciferase reporter; series mostly up to 57.5 µM.
Nucleoprotein (Lymphocytic choriomeningitis virus (strain Armstrong)), sequence (P09992 whole entry, looked up): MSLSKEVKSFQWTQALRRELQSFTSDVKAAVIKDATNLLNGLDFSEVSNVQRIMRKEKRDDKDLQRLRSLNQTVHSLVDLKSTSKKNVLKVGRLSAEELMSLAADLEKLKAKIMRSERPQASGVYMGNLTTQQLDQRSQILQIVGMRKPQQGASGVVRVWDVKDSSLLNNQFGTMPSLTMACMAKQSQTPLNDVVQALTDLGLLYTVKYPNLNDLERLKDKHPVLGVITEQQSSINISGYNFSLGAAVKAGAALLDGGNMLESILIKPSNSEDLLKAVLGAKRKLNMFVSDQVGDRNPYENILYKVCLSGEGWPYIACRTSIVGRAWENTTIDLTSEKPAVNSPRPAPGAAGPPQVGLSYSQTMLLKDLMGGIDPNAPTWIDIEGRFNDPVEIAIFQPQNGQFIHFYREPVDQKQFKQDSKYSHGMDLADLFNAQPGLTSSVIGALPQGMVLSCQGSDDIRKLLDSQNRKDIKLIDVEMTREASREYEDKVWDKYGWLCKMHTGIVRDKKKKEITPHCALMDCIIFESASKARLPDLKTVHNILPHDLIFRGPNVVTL
As to `O=Cc1ccccc1C=O`, the Potency result is “inactive”.
Consider `CN(C)CCN(Cc1ccccc1)c1ccccn1`, for which the Potency entry was “inactive”.
Under `CN(C)CCN1C(=O)c2ccccc2N(C)c2ccccc21` stands “inactive”; under `NCCc1cnc[nH]1`, “inactive”; under `Cc1sccc1Br`, “inactive”.
`O=C(Nc1ccc(C(=O)O)c(O)c1)c1ccccc1`: the Potency entry is “inactive”.
Under `CN1CCN(c2cc3c(cc2F)c(=O)c(C(=O)O)cn3-c2ccc(F)cc2)CC1` stands “inactive”.
For `Cc1nc2sccn2c(=O)c1CCN1CCC(=C(c2ccc(F)cc2)c2ccc(F)cc2)CC1`, the Potency entry was “inactive”.
As for `CCn1cc(C(=O)O)c(=O)c2cc(F)c(N3CCNCC3)nc21`, the Potency entry was “inactive”.
To `NS(=O)(=O)c1cc2c(cc1Cl)NC(CSCc1ccccc1)=NS2(=O)=O` belongs “inactive”; to `CCC(=O)c1ccc2c(c1)N(CCCN(C)C)c1ccccc1S2`, “inactive”.
To `CC(NC(CCc1ccccc1)C(=O)O)C(=O)N1C(=O)N(C)CC1C(=O)O` (centres undefined) belongs “inactive”.
In the case of `Nc1ccncc1N`, the Potency result is “inactive”.
As to `CCOC(=O)c1cc(=O)c2c(OCC(COc3cccc4oc(C(=O)OCC)cc(=O)c34)OC(=O)[C@@H](N)CCCCN)cccc2o1`, the Potency result was “inactive”.
For `C[N+]1(C)CCC(=C(c2ccccc2)c2ccccc2)CC1`, the Potency result is “inactive”.
Take `OC[C@@H](O)[C@H](O)[C@H](O)[C@@H](O)CO`: the Potency result was “inactive”.
`CC1(C)[C@@H](OC(=O)CCC(=O)O)CC[C@]2(C)[C@H]3C(=O)C=C4[C@@H]5C[C@@](C)(C(=O)O)CC[C@]5(C)CC[C@@]4(C)[C@]3(C)CC[C@@H]12`: the Potency result is “inactive”.
To `CC(=O)OC[C@H]1O[C@@](COC(C)=O)(O[C@H]2O[C@H](COC(C)=O)[C@@H](OC(C)=O)[C@H](OC(C)=O)[C@H]2OC(C)=O)[C@@H](OC(C)=O)[C@@H]1OC(C)=O` belongs “inactive”.
To `CC1=CC(=O)c2ccccc2C1=O` belongs “inactive”; to `CN1Cc2c(N)cccc2C(c2ccccc2)C1` (centres undefined), “inactive”.
To `C#CCN(C)Cc1ccccc1` belongs “inactive”; to `CCCc1nc(C)c2c(=O)[nH]c(-c3cc(S(=O)(=O)N4CCN(CC)CC4)ccc3OCC)nn12`, “inactive”; to `CC(=O)OCC(=O)Nc1cc(C#N)cc(NC(=O)COC(C)=O)c1Cl`, “inactive”.
As to `O=C(NOCC1CC1)c1ccc(F)c(F)c1Nc1ccc(I)cc1Cl`, the Potency result was “inactive”.
As to `CCOc1ccc2nc(S(N)(=O)=O)sc2c1`, the Potency entry is “inactive”.
On to `CCC1(c2cnc[nH]2)Cc2ccccc2C1`, for which the Potency entry was “inactive”.
`Nc1ccc(S(=O)(=O)Nc2cnc3ccccc3n2)cc1`: the Potency result is “inactive”.
On to `COC(=O)C1=C(C)NC(C)=C(C(=O)O[C@@H]2CCCN(Cc3ccccc3)C2)[C@@H]1c1cccc([N+](=O)[O-])c1`, for which the Potency entry is “inactive”.
To `CN(C)CCOC(c1ccccc1)c1ccc(Br)cc1` (centres undefined) belongs “inactive”.
Under `CC(=O)[C@@]1(O)CC[C@H]2[C@@H]3CCC4=CC(=O)CC[C@]4(C)[C@H]3CC[C@@]21C` stands “inactive”; under `CCCCN(CCCC)CCC(O)c1cc2c(Cl)cc(Cl)cc2c2cc(C(F)(F)F)ccc12` (centres undefined), “inactive”.
Take `CC(C)(C)C(=O)OCOC(=O)C1N2C(=O)CC2S(=O)(=O)C1(C)C` (centres undefined): the Potency entry is “inactive”.
For the molecule `O=C1OC(c2ccc(O)cc2)(c2ccc(O)cc2)c2ccccc21`, the Potency result is “inactive”.
Under `CCOCC(O)COc1ccc(NC(=O)CC[S+](C)C)cc1` (centres undefined) stands “inactive”.
To `Cc1cc2nc3ccc(=[N+](C)C)cc-3sc2cc1N` belongs 6.31 µM (active); to `C=CC[N+]1([C@H]2C[C@H]3[C@@H]4CC[C@H]5C[C@H](OC(C)=O)[C@@H](N6CCCCC6)C[C@]5(C)[C@H]4CC[C@]3(C)[C@H]2OC(=O)CC)CCCCC1`, “inactive”; to `O=S1(=O)OC(c2ccc(O)cc2)(c2ccc(O)cc2)c2ccccc21`, “inactive”.
Under `CC(C)COCC(CN(Cc1ccccc1)c1ccccc1)N1CCCC1` (centres undefined) stands “inactive”; under `Cc1cccc(CN2CCN(C(c3ccccc3)c3ccc(Cl)cc3)CC2)c1` (centres undefined), “inactive”.
